# Results: PubChem BioAssay (EPA / NIEHS)
# Results filed as inconclusive are left out. Some structures have more than one record in an assay (separate samples or runs), and their calls can disagree. Active and inactive are the calls of the source. Rule for the calls, unless noted: active = hit-call score of the fitted dose curve at least 0.9, where 1 is the maximum; inconclusive = response in the unintended direction; inactive = score below 0.9.
# How the values were obtained:
# [1] = read-out: X-box binding protein 1 (XBP1), XBP1 (gene 7494); test: LTEA_HepaRG_XBP1: Life Technologies and Expression Analysis (LTEA) Assay for X-box binding protein 1 (XBP1) using HepaRG (AID 2283540; active = hit-call score of the fitted dose curve at least 0.9, where 1 is the maximum; inactive = score below 0.9); conditions: mRNA level, 48 h; actives raise or lower the signal
# In short: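 Differentiated human HepaRG cells in serum-free induction medium were exposed in duplicate for 48 h to eight half-log concentrations up to 100 uM in 0.5% DMSO. XBP1 mRNA was quantified by qRT-PCR, normalised to ACTB, GAPDH and POLR2A, with bidirectional fitting against DMSO.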
# [2] = LTEA_HepaRG_LDH_cytotoxicity: Cytotoxicity Assessment in the Life Technologies and Expression Analysis (LTEA) Assay (AID 2283563);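 for AC50: LDH activity released into spent culture medium as a marker of cell death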
# In short: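 Differentiated human HepaRG cells, plated 48 h beforehand, were switched to serum-free induction medium and exposed for 48 h to eight half-log concentrations (top 100 uM) in 0.5% DMSO. LDH was measured in spent medium; activity was fitted relative to DMSO vehicle.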
# [3] = ATG_XTT_Cytotoxicity: Cytotoxicity Assessment in the Attagene TRANS-FACTORIAL HepG2 Assay (AID 2283584)
# In short: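 HepG2 human liver cells, transiently transfected with multiple GAL4-UAS reporter units, were dosed and read at 24 h by XTT as cell number. Loss of signal was fitted relative to DMSO negative control baseline.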
# [4] = TOX21_p53_BLA_p2_viability: Viability Assessment in the Tox21 HCT-116 p53 Agonism Beta-lactamase Assay, Phase 2 (AID 2283591);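 note: compound exposure lasted 16 h at 37 °C; actives lower the ATP signal meaning cytotoxicity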
# In short: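 Cytotoxicity readout: CellTiter-Glo ATP luminescence, 30 min at room temperature, after the beta-lactamase read. Cells were HCT116 exposed 16 h at 37C to compounds pin-transferred at 217-fold dilution from DMSO stocks.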
# [5] = molecular target: Cellular tumor antigen p53 (Homo sapiens) (UniProt P04637); test: TOX21_p53_BLA_p2_ratio: Tox21 HCT-116 p53 Agonism Beta-lactamase Assay, Ratio, Phase 2 (AID 2283592)
# In short: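 Ratio endpoint: beta-lactamase cleavage of CCF4-AM, blue (460 nm) over green (530 nm). HCT116 reporter line; 16 h treatment, 37C; substrate 2 h RT.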
# [6] = TOX21_p53_BLA_p3_viability: Viability Assessment in the Tox21 HCT-116 p53 Agonism Beta-lactamase Assay, Phase 3 (AID 2283593);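 note: cells exposed to compound for 16 h before reading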
# In short: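 Cellular ATP was quantified by CellTiter-Glo luminescence, read after 30 min at room temperature. Beforehand, HCT116 cells (4000/well) received compound 5 h post-seeding, 217-fold diluted from DMSO, then incubated 16 h at 37C.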
# [7] = molecular target: Cellular tumor antigen p53 (Homo sapiens) (UniProt P04637); test: TOX21_p53_BLA_p3_ratio: Tox21 HCT-116 p53 Agonism Beta-lactamase Assay, Ratio, Phase 3 (AID 2283596)
# In short: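 Cells were seeded at 4000/well, rested 5 h at 37C, then dosed with DMSO compound solutions (217-fold dilution) for 16 h. CCF4-AM substrate was loaded for 2 h at room temperature, and the 460/530 nm emission ratio was fitted for gain of signal versus DMSO.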
# [8] = TOX21_p53_BLA_p4_viability: Viability Assessment in the Tox21 HCT-116 p53 Agonism Beta-lactamase Assay, Phase 4 (AID 2283597);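 note: hits lower the luminescence signal meaning cytotoxicity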
# In short: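 Cytotoxicity was inferred from loss of CellTiter-Glo luminescence. HCT116 cells had been dosed with compounds after 5 h plating, incubated 16 h at 37C and 5% CO2, and exposed to the CCF4-AM substrate for 2 h.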
# [9] = molecular target: Cellular tumor antigen p53 (Homo sapiens) (UniProt P04637); test: TOX21_p53_BLA_p5_ratio: Tox21 HCT-116 p53 Agonism Beta-lactamase Assay, Ratio, Phase 5 (AID 2283599)
# In short: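 Beta-lactamase reporter ratio (blue 460 nm over green 530 nm, 405 nm excitation) after 2 h CCF4-AM loading, in HCT-116 cells exposed 16 h at 37 C to compounds pinned at 217-fold dilution. Increases relative to DMSO baseline scored.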
# [10] = TOX21_p53_BLA_p5_viability: Viability Assessment in the Tox21 HCT-116 p53 Agonism Beta-lactamase Assay, Phase 5 (AID 2283600)
# In short: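 Luciferase-coupled ATP quantitation of cells treated for 16 h (37C, 5% CO2) with test chemicals delivered in DMSO via a 217-fold dilution; 4000 cells/well; reagent incubated 30 min at room temperature before luminescence reading.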
# [11] = Tanguay_ZF_120hpf_MORT_legacy: (Legacy) Oregon State University Tanguay Lab 120 Hour Post-fertilization zebrafish Assay for Mortality (AID 2283633);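 for AC50: fitted as increase in binary mortality versus DMSO negative control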
# In short: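 Dechorionated Tropical 5D wild-type zebrafish embryos, one per well from 6 hpf, were statically exposed at 28C in the dark until 120 hpf (0.64% DMSO final). Mortality was scored as present/absent by brightfield microscopy, fitted positively versus DMSO.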
# [12] = Tanguay_ZF_120hpf_YSE_legacy: (Legacy) Oregon State University Tanguay Lab 120 Hour Post-fertilization zebrafish Assay for Yolk Sac Edema (AID 2283634);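 for AC50: actives raise the incidence of yolk sac edema above the DMSO baseline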
# In short: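 Tropical 5D wild-type embryos, dechorionated with pronase at 4 hpf, were exposed singly from 6 hpf to 120 hpf under static, sealed, dark conditions at 28C with 0.64% DMSO final. Yolk sac edema was scored present/absent by brightfield microscopy.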
# [13] = Tanguay_ZF_120hpf_AXIS_legacy: (Legacy) Oregon State University Tanguay Lab 120 Hour Post-fertilization zebrafish Assay for Body Axis Malformation (AID 2283635)
# In short: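 Tropical 5D wild-type zebrafish embryos, dechorionated with pronase at 4 hpf, were placed singly in wells at 6 hpf and exposed statically to test chemical (0.64% DMSO final) at 28C until 120 hpf, then scored by brightfield for body axis defects.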
# [14] = Tanguay_ZF_120hpf_EYE_legacy: (Legacy) Oregon State University Tanguay Lab 120 Hour Post-fertilization zebrafish Assay for Eye Malformation (AID 2283636);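 note: binary presence or absence of eye malformation scored by brightfield in 120 hpf larvae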
# In short: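 Binary brightfield scoring of eye defects at 120 hpf after static exposure from 6 hpf of single pronase-dechorionated wild-type embryos (28C, 0.64% DMSO). Non-mortality endpoints omitted where embryos died; fit vs DMSO.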
# [15] = Tanguay_ZF_120hpf_SNOU_legacy: (Legacy) Oregon State University Tanguay Lab 120 Hour Post-fertilization zebrafish Assay for Snout Malformation (AID 2283637)
# In short: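 Binary snout-malformation call at 120 hpf in wild-type 5D embryos, chorion removed by pronase, under static exposure from 6 hpf at 28C (0.64% DMSO). Embryos dying by 24 or 120 hpf excluded.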
# [16] = Tanguay_ZF_120hpf_OTIC_legacy: (Legacy) Oregon State University Tanguay Lab 120 Hour Post-fertilization zebrafish Assay for Otic Vesicle Malformation (AID 2283639)
# In short: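 Statically exposed wild-type 5D zebrafish embryos, kept sealed and dark at 28C through 120 hours post fertilization, were examined by brightfield microscopy for otic vesicle defects. Responses were recorded as present or absent and analysed relative to DMSO.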
# [17] = Tanguay_ZF_120hpf_PE_legacy: (Legacy) Oregon State University Tanguay Lab 120 Hour Post-fertilization zebrafish Assay for Pericardial Edema (AID 2283640);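 for AC50: potency for increased incidence of pericardial edema versus DMSO baseline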
# In short: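 Tropical 5D wild-type zebrafish embryos were exposed statically to 120 hpf at 28C, sealed and foil-covered, in 0.64% DMSO final. Pericardial edema was scored present/absent by brightfield microscopy; dead embryos were not scored.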
# [18] = Tanguay_ZF_120hpf_BRAI_legacy: (Legacy) Oregon State University Tanguay Lab 120 Hour Post-fertilization zebrafish Assay for Brain Malformation (AID 2283641)
# In short: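 Tropical 5D wild-type zebrafish embryos were exposed statically in sealed, foil-covered plates at 28C until 120 hpf, with 0.64% (vol/vol) final DMSO. Brain malformation was scored present/absent by brightfield microscopy, relative to DMSO baseline.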
# [19] = Tanguay_ZF_120hpf_SOMI_legacy: (Legacy) Oregon State University Tanguay Lab 120 Hour Post-fertilization zebrafish Assay for Somite Malformation (AID 2283647)
# In short: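 Tropical 5D wild-type zebrafish embryos, dechorionated with pronase at 4 hpf, were placed singly at 6 hpf and statically exposed until 120 hpf at 28C in 0.64% DMSO. Somite malformation was scored present/absent by brightfield microscopy versus DMSO.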
# [20] = molecular target: Cellular tumor antigen p53 (Homo sapiens) (UniProt P04637); test: TOX21_p53_BLA_p4_ratio: Tox21 HCT-116 p53 Agonism Beta-lactamase Assay, Ratio, Phase 4 (AID 2283601)
# In short: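 Signal is the blue/green (460nm/530nm) ratio of cleaved versus uncleaved CCF4-AM substrate, read after 2 h substrate loading. Cells were HCT116 carrying the p53-responsive beta-lactamase reporter, dosed 16 h at 37C, 5% CO2; CellTiter-Glo measured in parallel.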
# Cellular tumor antigen p53 (Homo sapiens), sequence (P04637 whole entry, looked up): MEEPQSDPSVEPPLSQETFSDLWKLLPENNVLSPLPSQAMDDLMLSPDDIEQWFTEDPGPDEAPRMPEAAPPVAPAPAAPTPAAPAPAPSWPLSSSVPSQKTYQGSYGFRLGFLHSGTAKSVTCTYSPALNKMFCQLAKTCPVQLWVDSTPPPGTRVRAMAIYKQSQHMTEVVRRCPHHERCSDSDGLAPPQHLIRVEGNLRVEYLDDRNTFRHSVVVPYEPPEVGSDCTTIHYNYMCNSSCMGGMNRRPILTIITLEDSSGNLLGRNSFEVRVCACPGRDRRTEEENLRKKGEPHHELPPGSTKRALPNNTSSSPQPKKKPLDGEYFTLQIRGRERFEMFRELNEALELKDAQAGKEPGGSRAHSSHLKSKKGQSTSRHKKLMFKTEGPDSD
smiles,measurement,setting,value
COc1cc(-c2ccc(N)c(OC)c2)ccc1N,outcome,[1],inactive
same,outcome,[2],inactive
same,outcome,[3],inactive
same,outcome,[4],inactive
same,AC50,[5],63 µM (active)
same,outcome,[5],inactive
same,outcome,[6],inactive
same,AC50,[7],63.6 µM (active)
same,outcome,[7],inactive
same,outcome,[8],inactive
same,AC50,[9],71.3 µM (active)
same,outcome,[9],inactive
same,outcome,[10],inactive
same,outcome,[11],inactive
same,AC50,[12],32.8 µM (active)
same,outcome,[12],inactive
same,outcome,[13],inactive
same,AC50,[14],57 µM (active)
same,outcome,[14],inactive
same,AC50,[15],12 µM (active)
same,outcome,[15],inactive
same,outcome,[16],inactive
same,AC50,[17],12.5 µM (active)
same,outcome,[17],inactive
same,AC50,[18],77.2 µM (active)
same,outcome,[18],inactive
same,outcome,[19],inactive
CCN1CCC2(CC1)COc1cc3c(cc12)N(C(=O)c1ccc(-c2ccc(-c4nnc(C)o4)cc2C)cc1)CC3,AC50,[1],27.4 µM (active)
same,AC50,[2],24.6 µM (active)
same,AC50,[4],54.7 µM (active)
same,AC50,[5],64.8 µM (active)
same,AC50,[6],67.5 µM (active)
same,outcome,[7],inactive
same,outcome,[9],inactive
same,AC50,[10],64.2 µM (active)
same,outcome,[11],inactive
same,outcome,[12],inactive
same,outcome,[13],inactive
same,outcome,[14],inactive
same,outcome,[15],inactive
same,outcome,[16],inactive
same,outcome,[17],inactive
same,outcome,[18],inactive
same,outcome,[19],inactive
Cn1sc(Cl)cc1=O,outcome,[1],inactive
same,outcome,[2],inactive
same,outcome,[3],inactive
same,outcome,[4],inactive
same,outcome,[5],inactive
same,AC50,[6],29.8 µM (active)
same,outcome,[6],inactive
same,outcome,[7],inactive
same,outcome,[9],inactive
same,outcome,[10],inactive
same,outcome,[20],inactive
same,AC50,[11],25.7 µM (active)
same,outcome,[14],inactive
same,outcome,[16],inactive
same,outcome,[17],inactive
same,outcome,[18],inactive
Cc1ccccc1N,outcome,[1],inactive
same,outcome,[2],inactive
same,outcome,[3],inactive
same,outcome,[4],inactive
same,outcome,[5],inactive
same,outcome,[6],inactive
same,outcome,[7],inactive
same,outcome,[8],inactive
same,outcome,[9],inactive
same,outcome,[10],inactive
same,outcome,[20],inactive
same,outcome,[11],inactive
same,outcome,[12],inactive
same,outcome,[14],inactive
same,outcome,[15],inactive
same,outcome,[17],inactive
same,outcome,[18],inactive
same,outcome,[19],inactive
O=C(O)C(F)(F)C(F)(F)C(F)(F)C(F)(F)C(F)(F)C(F)(F)C(F)(F)C(F)(F)C(F)(F)C(F)(F)F,outcome,[1],inactive
same,outcome,[2],inactive
same,outcome,[3],inactive
same,outcome,[5],inactive
same,outcome,[7],inactive
same,outcome,[9],inactive
same,outcome,[10],inactive
same,outcome,[11],inactive
same,outcome,[12],inactive
same,outcome,[14],inactive
same,outcome,[15],inactive
same,outcome,[16],inactive
same,outcome,[17],inactive
same,outcome,[18],inactive
same,outcome,[19],inactive
